Hits are enriched below; roughly 6% of the tested compounds scored in any of these assays.
D1 agonist: activates the human D1 dopamine receptor; HEK293 T-REx D1 cells, calcium flux, agonist mode; P21728; actives 1% (n = 360,000); activation, % at 2 µM; AID 504660; in the data active means activation above about 30%; further: 0% is about no effect
Target sequence (P21728 whole entry, looked up): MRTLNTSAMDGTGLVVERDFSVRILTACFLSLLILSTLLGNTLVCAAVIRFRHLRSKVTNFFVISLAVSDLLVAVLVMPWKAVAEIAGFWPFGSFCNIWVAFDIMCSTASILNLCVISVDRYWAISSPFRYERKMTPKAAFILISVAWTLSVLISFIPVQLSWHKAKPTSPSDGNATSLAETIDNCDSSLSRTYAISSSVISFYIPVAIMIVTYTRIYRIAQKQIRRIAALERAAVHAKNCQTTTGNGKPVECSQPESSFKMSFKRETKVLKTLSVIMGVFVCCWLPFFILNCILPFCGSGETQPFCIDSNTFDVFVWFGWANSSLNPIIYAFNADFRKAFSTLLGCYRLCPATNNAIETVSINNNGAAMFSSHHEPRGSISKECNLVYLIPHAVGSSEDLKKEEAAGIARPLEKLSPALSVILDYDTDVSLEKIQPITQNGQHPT
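Tetracycline-induced HEK293 TREx D1 cells, force-coupled to calcium signalling, were dye-loaded with a no-wash calcium kit. Compound was pin-added after a 10 s baseline. Fluorescence was read kinetically at 1 cycle/s for 180 s, with calcium rises flagged as agonism.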
D1 potentiator: potentiators of human D1 dopamine receptor | P21728 | HEK293 TREx D1 cells, calcium flux, dopamine EC20 potentiation | potentiation, % at 10 µM | actives 0.036% (n = 360,000); in the data active means potentiation above about 30%; further: 0% is about no effect
D1 antagonist: human D1 dopamine receptor antagonism | HEK293 TREx D1 cells, calcium flux, dopamine EC80; hits give low values | AID 504652 | activity change, negative = inhibition, % at 10 µM | P21728 | actives 3.2% (n = 360,000); in the data active means activity change below about -30%; further: on the % scale 0 is the no-effect control and ±100 the full control effect
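Using tetracycline-induced force-coupled D1 Hek293 cells and a calcium dye, signals were followed for 180 s after compound, then for 180 s after EC80 dopamine, to detect inhibitors.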
D3 antag: antagonists of human D3 dopamine receptor; actives 2.5% (n = 360,000); D3R cells, DiscoveRx beta-arrestin luminescence, antagonist mode; hits give low values; P35462; AID 652054; max response, negative = inhibition, %; in the data active means max response below about -50%; inconclusive means no clear call, values can overlap the other calls; further: on the % scale 0 is the no-effect control and ±100 the full control effect
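Cells expressing the human receptor were seeded at 1500 cells/well, incubated overnight at 37 degrees C in 5% CO2, then exposed to library compounds with dopamine controls for 90 minutes at 37 degrees C before luminescent detection.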
D3 ag: agonists of human D3 dopamine receptor. actives 0.58% (n = 410,000). P35462. D3R DiscoveRx beta-arrestin cells, luminescence, 90 min. max activation, %; in the data active means max activation above about 30%; further: 0% is about no effect
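Cells at 1500/well, incubated overnight, then treated with pinned compounds (dopamine as control) for 90 min at 37 degrees C. DiscoveRx reagent added for 30 - 60 minutes at room temperature; luminescence read.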
* hit, by the source's call; ? = inconclusive; . = no result given.

SMILES	D1 agonist	D1 potentiator	D1 antagonist	D3 antag	D3 ag
CC(=O)Nc1ccc(NC(=O)c2nc(S(=O)(=O)Cc3cccc(C)c3)ncc2Cl)cc1	1	-4	-26	-75*	-28
Nc1c(-c2ccc(Cl)cc2)nnn1-c1ccccc1	-1	-7	-50*	-16	1
COc1cc(C2CC(=O)NC(SCC(=O)Nc3ccccc3C)=C2C#N)ccc1O (centres undefined)	8	2	-2	32	-6
CCCCOc1ccc(C(=O)NCCS(=O)(=O)N2CCN(c3ccccc3OC)CC2)cc1	3	-2	-65*	.	20
COc1ccccc1CNCC(=O)Nc1cc(S(=O)(=O)N2CCCCCC2)ccc1Cl	17	-6	-8	-60*	3
C#CCOCCOCCOCCNc1nc(N2CCN(C(=O)CCCCCCCCCCNC(=O)[C@H](CCCCN)n3cc(C[C@@H](C)CC)nn3)CC2)nc(N2CCN(C(=O)CCCCCCCCCCNC(=O)[C@H](CCCN=C(N)N)n3cc(C[C@@H](C)CC)nn3)CC2)n1	2	-8	-12	-76*	-13
Cc1ccc(C)c(N2CCN(CCCNC(=O)CCn3c(=O)c4cccn4c4cccnc43)CC2)c1	0	-7	-21	?	-8
CCN(CC)C(=O)Cn1c(SCCOc2ccc(Cl)cc2)nc2ccccc21	3	0	-7	.	-1
COc1ccc2cc3cc(C(=O)NCc4ccco4)oc3nc2c1	13	-2	-5	-19	-2
CCC(=O)N1CCc2cc(S(=O)(=O)NCCC(=O)Nc3ccc(OC)c(OC)c3)ccc21	2	3	-40*	.	1
O=c1oc2cc(Br)ccc2n1CSC1=NCCS1	13	-6	-3	-53*	-9
C=CCOc1c(OC)cc(/C=N/Nc2cccc(C(=O)O)c2)c(Br)c1Br	-1	-2	-7	4	4
CN(C)c1ccc(C(=O)N/N=C/c2ccccn2)cc1	-1	2	-40*	-9	-11
COc1ccc(-c2c3c(=O)n(C)c(=O)n(C)c3c3n2-c2ccccc2NC3c2ccc(O)cc2O)cc1 (centres undefined)	1	-1	0	.	3
Cc1ccccc1OCC(=O)NCC(c1ccc(Cl)cc1)N1CCCCC1 (centres undefined)	0	-1	1	.	-17
Cc1ccccc1CNC(=O)c1ccc(Cn2c(SCc3cccc(F)c3)nc3cccnc32)cc1	5	-3	2	.	-11
N#Cc1ccc(NC(=O)Nc2ccc(Cl)cc2)cc1	31*	-11	-41*	10	4
COc1ccccc1N(CC(=O)NCc1ccco1)C(=O)CCC(=O)Nc1ccccn1	1	2	-4	-2	-4
CCN(CC)S(=O)(=O)c1ccc(N=Nc2c(C)[nH]n(C(N)=S)c2=O)cc1	4	10	-26	-93*	9
O=Cc1ccc(O)c2ncccc12	1	-4	-21	-83*	-25
CCN(CC)S(=O)(=O)c1cc(NC(=O)CN2CCN(c3ccccn3)CC2)ccc1C	6	-1	17	6	91*
COc1ccc(C(=O)NCCN2CCCC2)cc1	5	-2	-15	-54*	-11
COc1ccc2nc(NC(=O)CN3CCOCC3)sc2c1	0	-6	0	15	-4
COc1cc(OC)c(C(=O)OCC(=O)NCC2CCCCC2)cc1OC	2	-2	-2	16	7
Cc1ccnc(Cc2ccccc2)n1	0	-3	20	8	4
SMILES	D1 agonist	D1 potentiator	D1 antagonist	D3 antag	D3 ag
Cc1cc(N2CCN(C)CC2)nc2ccc(NC(=S)N3CCN(c4cccc(Cl)c4)CC3)cc12	0	-4	3	-10	-16
O=C(C1=C[C@H](c2ccc(Br)cc2)C[C@H](OCCCCO)O1)N1CCN(Cc2ccccc2)CC1	7	-3	-30*	-24	-11
CC1CCN(S(=O)(=O)c2ccc3c(c2)N(CC(=O)NCCCN2CCCC(C)C2)C(=O)CS3)CC1 (centres undefined)	2	2	6	-20	-15
COc1cc(/C=C2/NC(=O)NC2=O)cc(Br)c1OCc1ccc(C(=O)O)cc1	0	-4	-6	10	-4
Cc1ccc(O)c(N)c1	2	0	.	-105*	-63
S=c1[nH]nc(-c2ccco2)n1-c1cccc2ccccc12	-2	1	21	-74*	1
CC(C)c1nnc(NC(=O)c2nc(S(=O)(=O)Cc3ccccc3F)ncc2Cl)s1	2	-1	0	-51*	-6
CC(C)(C)OC(=O)N1CCC2(CC1)Oc1ccc(F)cc1C(=O)C21CC(c2ccccc2)=NO1 (centres undefined)	.	.	.	16	-13
COc1ccc(O)c(/C=C2/SC(=S)N(Cc3ccccc3)C2=O)c1	40*	-1	-5	1	5
O=C(Nc1cc(-c2nc3ccccc3o2)ccc1Cl)c1cccc2c(Cl)cccc12	-1	1	5	.	4
NC(=Nc1ccccc1)Nc1ccccc1	90*	-1	-26	27	2
CC1(C)NC(=O)N(CCOc2ccc([N+](=O)[O-])cc2)C1=O	1	1	.	10	1
O=C(CCn1c(=O)c2cccn2c2cccnc21)NCCCN1CCN(c2ccc(F)cc2)CC1	.	.	.	-67*	-4
O=C(N/N=C/c1cccs1)C(=O)Nc1cccc(Cl)c1	14	-4	-66*	9	1
O=C(NCCc1ccc(Cl)cc1)C(=O)NCC(c1cccs1)S(=O)(=O)c1cccs1 (centres undefined)	21	-2	.	.	16
CCN(CC)CCN1C(=O)C(=O)/C(=C(/O)c2ccc3c(c2)CC(C)O3)C1c1ccc(OC)cc1 (centres undefined)	3	-4	-30*	0	-2
O=C(COc1ccc(Cl)cc1)Nc1ccc(N2CCN(C(=O)c3ccco3)CC2)cc1	17	-8	-31*	11	14
COc1cccc(CN2CCN(c3cccc(C(F)(F)F)c3)CC2)c1OC	1	-5	-8	-73*	-29
Fc1ccc(N2CCN(Cc3c[nH]c4ccccc34)CC2)cc1	24	-14	-17	.	.
C/C(=N/NC(=O)CN1CCN(S(=O)(=O)c2ccc(C)cc2)CC1)c1cccc(O)c1	1	-5	11	1	6
CC1=C(c2ccc(C(C)C)cc2)S(=O)(=O)N=C1N1CCC(C(=O)NCc2ccc(C)o2)CC1	7	-1	-11	.	-5
CCN(CC)S(=O)(=O)c1ccc(C(=O)/C=C/c2ccc(-c3ccc([N+](=O)[O-])cc3)o2)cc1	9	-8	-54*	9	0
COCCNC(=O)C1(C)CCCN(Cc2cccc(OC(=O)c3ccccc3)c2)C1 (centres undefined)	.	.	.	0	0
Cc1cccc2sc(N(CCCN(C)C)C(=O)c3ccc(C(=O)c4ccccc4)cc3)nc12	24	-3	-31*	?	-14
Nc1cccc(N2C(=O)c3cccc4c(N)ccc(c34)C2=O)c1	156*	-4	-9	20	-1
COC(=O)CSC1=C(C#N)C(c2cccc(OC)c2)CC(=O)N1 (centres undefined)	4	.	-42*	3	-1
CC(=O)c1cccc(NC(=O)CN2C(=O)CCc3cc(S(=O)(=O)N4CCCCC4)ccc32)c1	1	0	6	.	-1
CC(=O)c1cccc(NC(=O)C(C)OC(=O)Cc2n[nH]c(=O)c3ccccc23)c1 (centres undefined)	0	-9	-34*	2	3
CCOc1ccc(CCNC(=O)Cn2nnc(-c3ccccc3)n2)cc1OCC	1	-4	-20	.	3
